In PubChem BioAssay AID1053173 (Broad Institute, 2014) one finds outcome data, which are given here for 112 compounds.

About 390 (26%) of roughly 1,500 compounds were called active. How the calls were made is not given here. These entries were drawn from the full list. Measured potencies and affinities stand elsewhere.

The target in this experiment is Histone-lysine N-methyltransferase NSD2 (Homo sapiens) (UniProt O96028). Nature of the experiment: blockers of NSD2 H4 peptide methylation – biochemical, AlphaScreen, cherry-picked samples, dose response (AID 1053173). Particulars: 120 min; series mostly up to 10 µM. (In general: In Alpha technology, singlet oxygen from a donor bead excites a nearby acceptor bead.)
Chain of Histone-lysine N-methyltransferase NSD2 (Homo sapiens) (O96028 whole entry, looked up): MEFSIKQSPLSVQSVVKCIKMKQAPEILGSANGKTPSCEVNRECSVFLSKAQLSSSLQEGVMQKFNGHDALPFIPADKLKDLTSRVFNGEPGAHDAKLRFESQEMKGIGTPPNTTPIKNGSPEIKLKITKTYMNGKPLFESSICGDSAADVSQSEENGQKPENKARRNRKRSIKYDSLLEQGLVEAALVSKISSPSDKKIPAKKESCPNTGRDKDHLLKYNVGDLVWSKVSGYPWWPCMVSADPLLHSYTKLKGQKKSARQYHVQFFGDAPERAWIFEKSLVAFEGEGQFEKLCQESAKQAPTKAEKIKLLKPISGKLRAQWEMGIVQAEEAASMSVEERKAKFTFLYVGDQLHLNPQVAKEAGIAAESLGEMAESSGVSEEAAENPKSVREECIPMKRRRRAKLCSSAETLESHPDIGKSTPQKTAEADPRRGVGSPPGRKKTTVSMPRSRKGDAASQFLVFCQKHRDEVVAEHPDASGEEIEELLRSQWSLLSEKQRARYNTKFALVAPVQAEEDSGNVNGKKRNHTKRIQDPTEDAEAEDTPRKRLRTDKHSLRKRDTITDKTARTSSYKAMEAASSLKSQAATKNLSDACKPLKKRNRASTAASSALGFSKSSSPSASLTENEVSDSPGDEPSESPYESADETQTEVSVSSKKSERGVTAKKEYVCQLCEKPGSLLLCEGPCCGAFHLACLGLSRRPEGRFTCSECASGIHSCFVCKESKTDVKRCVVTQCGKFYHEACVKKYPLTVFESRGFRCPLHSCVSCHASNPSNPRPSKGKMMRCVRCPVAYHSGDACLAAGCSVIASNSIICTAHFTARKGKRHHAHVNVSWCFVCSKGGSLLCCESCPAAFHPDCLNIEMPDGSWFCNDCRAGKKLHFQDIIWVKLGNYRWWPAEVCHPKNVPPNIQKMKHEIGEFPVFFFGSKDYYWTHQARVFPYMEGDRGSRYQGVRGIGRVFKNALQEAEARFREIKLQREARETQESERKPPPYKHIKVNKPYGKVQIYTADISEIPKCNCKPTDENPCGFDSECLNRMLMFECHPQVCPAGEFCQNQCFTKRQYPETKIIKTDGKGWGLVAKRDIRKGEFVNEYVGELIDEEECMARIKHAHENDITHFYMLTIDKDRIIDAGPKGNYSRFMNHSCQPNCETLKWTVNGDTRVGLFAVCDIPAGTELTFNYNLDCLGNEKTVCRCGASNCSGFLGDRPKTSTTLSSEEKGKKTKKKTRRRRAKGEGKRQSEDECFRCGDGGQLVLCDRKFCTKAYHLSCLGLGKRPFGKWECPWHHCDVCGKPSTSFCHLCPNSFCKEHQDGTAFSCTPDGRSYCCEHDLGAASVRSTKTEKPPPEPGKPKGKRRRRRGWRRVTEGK
Take `O=C1CN(C(=O)COC(=O)c2ccc([N+](=O)[O-])s2)c2ccccc2N1`: the call was inactive.
For the compound `CCN(CC)S(=O)(=O)c1ccc(N2CCN(C)CC2)c(NC(=O)Nc2ccccc2F)c1`, the result was inactive.
In the case of `Cc1ccc(S(=O)(=O)N2CCN(C(=O)C(F)(F)F)C2c2ccc(N(C)C)cc2)cc1` (configuration not stated), the compound was classed as inactive.
For `Cc1ccccc1CN1CCN(C(=O)c2ccco2)CC1`, the result was inactive.
As to `CC1Oc2ccc(C#N)cc2N(Cc2cccc(F)c2)C1=O` (configuration not stated), the compound was classed as inactive.
As for `C=CCN1CCN(C(c2cccc(OC)c2OC)c2nnnn2CCC(C)C)CC1` (configuration not stated), the call was inactive.
On to `CC(=O)c1ccc(NC(=O)CC2Nc3cccc4cccc(c34)NC2=O)cc1` (configuration not stated), for which the outcome was inactive.
Take `O=C1CCCC2=C1C(c1ccc(O)c(O)c1)c1c(ccc3ncccc13)N2` (configuration not stated): the outcome was inactive.
`COCCCNC(=S)Nc1cccc2ncccc12`: the call was inactive.
For the compound `CN(CCc1ccccc1)C1CCCN(S(=O)(=O)N(C)C)C1` (configuration not stated), the compound was called inactive.
Take `C/C(CC(=O)NCCCN1CCOCC1)=N\NC(=O)COc1ccc(Cl)cc1`: the call was inactive.
Take `O=C(COC(=O)c1ccc([N+](=O)[O-])o1)NC1CCS(=O)(=O)C1` (configuration not stated): the result was inactive.
As for `Cc1cccc(NC(=O)c2ccc(NS(=O)(=O)c3cccc4cccnc34)cc2)c1`, the outcome was inactive.
For the compound `Cc1ccc(CSc2nnc(Nc3ccc(C)cc3)s2)cc1`, the result was inactive.
With `CN(c1ccc(C(=O)O)cc1)S(=O)(=O)c1ccccc1` the entry was “inactive”; with `Cc1cc(C)c2c(c1)N[C@H](c1cccs1)[C@@H]1CCO[C@H]21`, “inactive”.
Consider `CC(NC(=O)c1cccc(Br)c1)c1ccccc1` (configuration not stated), for which the call was inactive.
Take `CCN(CC)C(=O)COc1ccc2oc(C)c(C(=O)OC(C)C)c2c1`: the outcome was inactive.
Turning to `COc1ccc(C)cc1NC(=O)CCNC(=O)Cn1cnc2ccccc2c1=O`, the result was inactive.
With `Cc1ccc(Cn2c(SCC(=O)NCC3CCCO3)nc3c2c(=O)n(C)c(=O)n3C)cc1` (configuration not stated) the entry was “inactive”; with `C/C(C=Nn1c(-c2ccc(F)cc2)n[nH]c1=S)=C/c1ccco1`, “inactive”; with `Cc1ccc(C(=O)NC(=S)NNC(=O)c2ccccc2O)cc1`, “inactive”.
The result for `Cc1cc2ccccn2c1C(=O)c1ccc([N+](=O)[O-])o1` reads “inactive”; that for `COc1ccc(S(=O)(=O)NCc2ccc3c(c2)OCO3)cc1OC`, “inactive”; that for `Cn1c(COc2ccc(Cl)cc2)nnc1SCC(=O)NC1CCCCC1`, “inactive”.
With `Cc1ccc(S(=O)(=O)N2CCCC(N3CCOCC3)C2)cc1Cl` (configuration not stated) the entry was “inactive”; with `O=C(NCCC(=O)N1CCc2ccccc21)c1ccco1`, “inactive”.
As for `O=C1CC(C(=O)N2CCc3ccccc32)CN1c1ccccc1` (configuration not stated), the call was inactive.
In the case of `O=C(c1cc(-c2ccc(Cl)cc2)n(-c2ccc(Cl)cc2)n1)N1CCOCC1`, the compound was classed as inactive.
For `O=C(OCC(=O)N1CCOCC1)c1ccc(Br)cc1`, the outcome was inactive.
In the case of `C=CCn1c(SCc2ccc3c(c2)OCO3)nc2scc(-c3ccco3)c2c1=O`, the result was inactive.
Turning to `Cc1cccc(OCC(=O)Nc2ncn[nH]2)c1C`, the outcome was inactive.
Regarding `N#Cc1ccc(OCC(=O)NCCCn2ccnc2)cc1`, the compound was called inactive.
As to `Cc1cc(OCCn2nc(C(=O)O)c3ccccc3c2=O)ccc1C(C)C`, the result was inactive.
The result for `COCCCNC(=O)COc1ccc(Cl)c(C)c1` reads “inactive”; that for `COCCNc1nc(-c2ccccc2)nc2ccccc12`, “inactive”.
`CC(=O)c1ccc(NC(=S)NCCc2cccc(Cl)c2)cc1`: the outcome was inactive.
Consider `COCCNC(=O)CN(C(=O)CCC(=O)Nc1nccs1)c1ccc2c(c1)OCO2`, for which the call was inactive.
For the compound `CCOC(=O)c1cc(NC(=O)CN2CCCC2)cc(C(=O)OCC)c1`, the outcome was inactive.
Regarding `O=C(Cn1cnc2c(cnn2-c2ccccc2)c1=O)OCc1ccccc1`, the outcome was inactive.
For `CN(C)S(=O)(=O)c1ccc(Cl)c(C(=O)OCC(=O)c2ccco2)c1`, the result was inactive.
Consider `COc1ccc(CN(C(=O)c2cccc(OC)c2)C2CCS(=O)(=O)C2)cc1` (configuration not stated), for which the call was inactive.
The result for `CN(C(=O)CN1C(=O)S/C(=C\c2ccccc2F)C1=O)C1CCS(=O)(=O)C1` (configuration not stated) reads “inactive”.
As for `COC(=O)c1nc(NC(=O)c2ccccc2)n[nH]1`, the compound was called inactive.
With `Cc1ccc(C)c(NC(=S)Nc2cccc3cnccc23)c1` the entry was “inactive”; with `O=C(Nc1cc(Cl)ccc1-n1cncn1)c1cccs1`, “inactive”.
Turning to `COc1ccc(C(C(=O)NC(C)(C)C)N(C(=O)CCC(=O)Nc2cc(C)on2)c2ccccc2F)cc1` (configuration not stated), the compound was called inactive.
As to `COc1cccc(/C=C2\N=C(SC)SC2=O)c1OC`, the outcome was inactive.
For `Cc1c(C(=O)N2CCN(c3ccc(F)cc3)CC2)sc2ncnc(N3CCN(c4ccccn4)CC3)c12`, the outcome was inactive.
On to `CC(C)c1nc2oc3c(NCC4CCCO4)ncnc3c2c2c1COC(C)(C)C2` (configuration not stated), for which the compound was called inactive.
Regarding `COC(=O)c1ccc(Cn2cnc3c(sc4nc(N5CCOCC5)c5c(c43)CCCC5)c2=O)o1`, the outcome was inactive.
Take `CCO/C=C/C(=O)N(C)CCC#N`: the compound was called inactive.
The result for `CCN(CC)C(=O)CSc1nc2ccccc2c(=O)n1CCC(=O)NCc1ccc(F)cc1` reads “inactive”.
With `COc1cc(NC(=O)CCn2c(=O)oc3ccccc32)cc(OC)c1OC` the entry was “inactive”; with `Cc1[nH][nH]c(=O)c1C(c1ccc(-c2cccc(C(=O)O)c2)o1)c1c(C)[nH][nH]c1=O`, “inactive”.
On to `Cc1[nH][nH]c(=O)c1C(c1ccc(-c2ccc(F)cc2)o1)c1c(C)[nH][nH]c1=O`, for which the compound was classed as inactive.
On to `O=C(CC1SC2=NCCN2C1=O)Nc1ccccc1` (configuration not stated), for which the compound was classed as inactive.
In the case of `Cc1ccc(OCCCC(=O)Nc2ccccc2C(F)(F)F)cc1`, the compound was classed as inactive.
On to `Cc1cccc(C)c1OCC(O)CNS(=O)(=O)c1ccccc1C(=O)N1CCCCC1` (configuration not stated), for which the compound was called inactive.
With `Cc1ccc(-n2nc3c(=O)n(CC(=O)NCc4ccccc4)nc(C)c3c2C)cc1` the entry was “inactive”.
With `Fc1ccc(C2CCNCC2COc2ccc3c(c2)OCO3)cc1` (configuration not stated), the compound was called inactive.
Turning to `CN(C)Cc1cc(O)c(CN(C)C)cc1O`, the outcome was inactive.
With `Cc1ccc(S(=O)(=O)N2CCOCC2)cc1NC(=O)CSc1ccccn1`, the result was inactive.
For `COc1cc2[nH]c(Cl)c([N+](=O)[O-])c2cc1OC`, the compound was classed as inactive.
`O=C(Nc1cccc(O)c1)c1ccc(Br)cc1`: the result was inactive.
Consider `COc1cc(/C=C/c2nc3ccccc3c(=O)[nH]2)cc(Cl)c1O`, for which the compound was classed as inactive.
With `CC(=O)Nc1cccc(C(=O)OCc2ccccc2)c1` the entry was “inactive”.
Regarding `Nc1nc(=S)c2ncn(C3OC(CO)C(O)C3O)c2[nH]1` (configuration not stated), the compound was called inactive.
With `O=C(/C=C/c1ccc(-c2ccccc2)cc1)NCc1cccnc1` the entry was “inactive”; with `CC(C)(C)CC(=O)Nc1nnc(SCC(=O)NCc2cccs2)s1`, “inactive”.
In the case of `C=CCn1c(=NC(=O)c2ccc(S(=O)(=O)N3CCCC3)cc2)sc2cc(NC(C)=O)ccc21`, the call was inactive.
As for `CC1(C)NC(=O)N(CCOCCOc2c(Cl)cc(Cl)cc2Cl)C1=O`, the compound was classed as inactive.
Take `COc1ccc(CC(=O)NC2CCCCCC2)c(OC)c1`: the result was inactive.
On to `Cc1cc(-c2n[nH]c(=S)n2N=Cc2cccc(OCc3ccccc3)c2)n[nH]1`, for which the call was inactive.
With `CC(C)=NOCC(=O)Nn1c(COc2c(C)cccc2C)nc2ccccc2c1=O` the entry was “inactive”.
Regarding `COc1ccc2nc3cccc(OC)c3nc2c1`, the outcome was inactive.
For the compound `C=CCOCC(O)Cn1c(N2CCCC2)nc2c1c(=O)n(C)c(=O)n2C` (configuration not stated), the compound was classed as inactive.
For `CSCCC(NC(=O)c1ccccc1Cl)C(=O)NCC(c1ccc(F)cc1)N1CCOCC1` (configuration not stated), the compound was called inactive.
With `COc1cc(C(=O)NC(C)c2ccc3ccccc3c2)cc(Cl)c1O` (configuration not stated) the entry was “inactive”; with `COc1cccc(-c2nn3c(-c4ccco4)nnc3s2)c1`, “inactive”; with `COc1ccc(-c2nnc3n2N=C(C)CS3)cc1`, “inactive”.
`Cn1c(=O)[nH]c2nnc(-c3ccc(Cl)c(Cl)c3)nc2c1=O`: the compound was called inactive.
As for `CCOc1ccccc1NC(=O)C1CCCN1C(=O)c1cccs1` (configuration not stated), the result was inactive.
Consider `CSc1nc(N)nc(N(C)C)n1`, for which the result was inactive.
For `O=C(COC(=O)c1ccccc1F)NC1CC1`, the compound was called inactive.
As for `CCOc1ccc(C(CC(=O)O)NC(=O)C23CC4CC(CC(C4)C2)C3)cc1OC` (configuration not stated), the call was inactive.
Take `Cc1nc([N+](=O)[O-])c(C(=O)OCc2ccccc2F)n1C`: the compound was classed as inactive.
With `CNc1c(N)n(Cc2ccccc2)c(=O)[nH]c1=O` the entry was “inactive”; with `Cc1ccccc1CS(=O)(=O)CC(O)CN1CCCC1=O` (configuration not stated), “inactive”; with `CCc1ccc(N(CC(=O)NCc2ccc3c(c2)OCO3)C(=O)c2csnn2)cc1`, “inactive”.
With `CCc1ccc(NC(=O)c2cc(-c3ccc4c(c3)OCO4)on2)cc1` the entry was “inactive”; with `COc1ccc2c(c1)c1nc3ccccc3nc1n2CCn1c(=O)oc2ccccc21`, “inactive”; with `Nc1c(C(=O)NCc2ccc(F)cc2)c2nc3ccccc3nc2n1CCCN1CCOCC1`, “inactive”.
The result for `COc1ccc(C)cc1COC(=O)c1[nH]c(C)c(C(C)=O)c1C` reads “inactive”; that for `COc1ccc(N(CC(=O)NCCSc2ccccn2)S(C)(=O)=O)cc1`, “inactive”.
For `COc1ccc(CNC(=O)CCCn2nc(C)c([N+](=O)[O-])c2C)cc1OC`, the result was inactive.
The result for `Cc1nc2cc(C(=O)NCc3cccnc3)ccc2n1-c1ccc(F)cc1F` reads “inactive”; that for `Cc1ccc(C(=O)NCCn2c(N)c(C#N)c3nc4ccccc4nc32)cc1`, “inactive”; that for `CCOC(=O)CNC(=O)N1CCC(CCC(=O)N(C)Cc2ccccc2)CC1`, “inactive”.
Regarding `CCCC(=O)Nc1ccc(C(=O)O)cc1NC(=O)CCC`, the call was inactive.
Regarding `O=C(O)c1ccc2cccnc2c1O`, the result was inactive.
For the compound `COc1cccc(NC(=O)c2ccc3c(c2)OCCO3)c1`, the compound was classed as inactive.
In the case of `COc1ccc(-c2ncncc2-c2ccccc2)c(O)c1`, the compound was classed as inactive.
The result for `O=C1C=CC(=O)N1c1ccc(N2CCCCC2)cc1` reads “inactive”; that for `Cc1c([N+](=O)[O-])cc(N2C(=O)C=CC2=O)cc1[N+](=O)[O-]`, “inactive”.
As to `CCOC(=S)SCC(=O)Nc1nc(C)c(C)s1`, the compound was classed as inactive.
The result for `O=C(Nc1nnc(SCc2cccc3ccccc23)s1)C1COc2ccccc2O1` (configuration not stated) reads “inactive”; that for `NC(=O)C1Cc2ccccc2CN1S(=O)(=O)c1ccc(Cl)s1` (configuration not stated), “inactive”; that for `COc1ccccc1N(C)S(=O)(=O)c1ccc(C(=O)NC2CCCCCC2)cc1`, “inactive”.
For the compound `COc1cc(OC)c(C(=O)OC(C)C(=O)NCc2ccc3c(c2)OCO3)cc1OC` (configuration not stated), the outcome was inactive.
The result for `C/C(=N\NC(=O)c1nnn(-c2nonc2N)c1C)c1ccc(-c2ccccc2)cc1` reads “inactive”; that for `CC(=O)c1c(C)[nH]c(C(=O)Nc2ccc(C)cc2Br)c1C`, “inactive”.
